How the values were obtained:
Assay in all cases: DAPPL (digital affinity profiling via proximity ligation, sequencing); 10 mM Tris-HCl pH 7.5, 50 mM NaCl, 1 mM DTT, 4% glycerol, room temperature, 30 min; GST-TFs on glutathione beads, 16-mer random dsDNA library, 0.1% formaldehyde crosslink after washing; high values mean tight binding
FLI1 = biological target: T1, FLI1 (Homo sapiens, UniProt Q01543 1-452); details: protein: recombinant; tags: N-terminal GST; dsDNA, one strand shown
T1 sequence: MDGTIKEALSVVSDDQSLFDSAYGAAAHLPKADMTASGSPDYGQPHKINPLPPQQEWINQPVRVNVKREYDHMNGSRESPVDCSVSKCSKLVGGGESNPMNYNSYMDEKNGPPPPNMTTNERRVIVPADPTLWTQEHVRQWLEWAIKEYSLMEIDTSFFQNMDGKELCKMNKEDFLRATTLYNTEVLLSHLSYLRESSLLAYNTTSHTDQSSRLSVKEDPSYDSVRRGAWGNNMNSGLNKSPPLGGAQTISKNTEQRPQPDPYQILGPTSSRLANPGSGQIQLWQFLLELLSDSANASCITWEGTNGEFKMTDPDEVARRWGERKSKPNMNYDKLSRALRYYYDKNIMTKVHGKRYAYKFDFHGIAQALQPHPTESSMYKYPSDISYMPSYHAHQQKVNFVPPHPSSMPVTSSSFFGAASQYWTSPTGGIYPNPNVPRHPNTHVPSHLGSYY
Procedure, shortened: (§1)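 Pools of DNA-barcoded human transcription factors, expressed in yeast as GST fusions on glutathione beads and combined with a tag-only sample, were incubated with 200 nmole of a 16-mer random double-stranded DNA library. Incubation took 30 min at room temperature in Tris/NaCl/DTT/glycerol buffer and was followed by washing, 0.1% formaldehyde crosslinking, proximity ligation (BsaI/T4 ligase, 1 h, 37 °C), PCR amplification and sequencing on an Illumina NextSeq500. Binding signal is the ratio of a hexamer's read frequency for a factor to its frequency for the tag-only sample.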

ELK1 = biological target: T2, ELK1 (Homo sapiens, UniProt P19419 1-428); details: protein: recombinant; tags: N-terminal GST; dsDNA, one strand shown
T2 sequence: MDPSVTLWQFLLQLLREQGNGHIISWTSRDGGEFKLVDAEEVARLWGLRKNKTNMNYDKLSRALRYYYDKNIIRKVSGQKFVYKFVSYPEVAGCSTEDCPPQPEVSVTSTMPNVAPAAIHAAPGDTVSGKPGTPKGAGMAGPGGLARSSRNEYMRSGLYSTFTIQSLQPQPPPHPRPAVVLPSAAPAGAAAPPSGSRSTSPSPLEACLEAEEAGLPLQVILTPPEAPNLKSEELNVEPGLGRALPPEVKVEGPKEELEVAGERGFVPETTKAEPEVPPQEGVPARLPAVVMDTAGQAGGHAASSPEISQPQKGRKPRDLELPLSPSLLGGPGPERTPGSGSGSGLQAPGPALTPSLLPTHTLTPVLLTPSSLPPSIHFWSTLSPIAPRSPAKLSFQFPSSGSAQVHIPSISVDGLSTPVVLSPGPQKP
Procedure, shortened: as §1

GABPA = biological target: T3, GABPA (Homo sapiens, UniProt Q06546 1-454); details: protein: recombinant; tags: N-terminal GST; dsDNA, one strand shown
T3 sequence: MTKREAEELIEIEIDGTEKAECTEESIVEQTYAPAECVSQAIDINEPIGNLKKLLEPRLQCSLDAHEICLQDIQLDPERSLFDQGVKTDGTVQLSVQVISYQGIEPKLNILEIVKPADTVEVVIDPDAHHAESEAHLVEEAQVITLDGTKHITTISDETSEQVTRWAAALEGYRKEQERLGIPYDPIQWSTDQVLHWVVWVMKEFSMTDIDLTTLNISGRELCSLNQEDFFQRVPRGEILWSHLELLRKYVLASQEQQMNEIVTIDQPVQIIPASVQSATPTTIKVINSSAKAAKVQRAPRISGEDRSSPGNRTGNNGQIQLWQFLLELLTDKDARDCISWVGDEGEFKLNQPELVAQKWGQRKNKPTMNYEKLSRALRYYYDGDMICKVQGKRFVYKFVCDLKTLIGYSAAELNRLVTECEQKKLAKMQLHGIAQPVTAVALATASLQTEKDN
Procedure, shortened: as §1

ERG = biological target: T4, ERG (Homo sapiens, UniProt P11308 1-479); details: protein: recombinant; tags: N-terminal GST; dsDNA, one strand shown
T4 sequence: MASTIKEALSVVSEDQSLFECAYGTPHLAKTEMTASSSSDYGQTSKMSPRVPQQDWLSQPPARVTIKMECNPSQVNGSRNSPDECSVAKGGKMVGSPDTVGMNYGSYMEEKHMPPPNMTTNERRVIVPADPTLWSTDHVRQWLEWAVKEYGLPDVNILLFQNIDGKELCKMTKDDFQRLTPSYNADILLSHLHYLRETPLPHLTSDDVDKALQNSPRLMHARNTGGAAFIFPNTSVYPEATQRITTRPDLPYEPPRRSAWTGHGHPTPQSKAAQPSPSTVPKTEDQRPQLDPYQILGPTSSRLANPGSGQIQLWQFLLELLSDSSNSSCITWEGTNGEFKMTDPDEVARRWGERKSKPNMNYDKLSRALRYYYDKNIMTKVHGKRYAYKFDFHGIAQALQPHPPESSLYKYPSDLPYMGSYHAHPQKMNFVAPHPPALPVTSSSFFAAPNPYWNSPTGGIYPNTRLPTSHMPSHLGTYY
Procedure, shortened: as §1

ELF1 = ELF1 (Homo sapiens, UniProt P32519 1-619); details: protein: recombinant; tags: N-terminal GST; dsDNA, one strand shown
Procedure, shortened: as §1

EHF = biological target: T5, EHF (Homo sapiens, UniProt Q9NZC4 1-300); details: protein: recombinant; tags: N-terminal GST; dsDNA, one strand shown
T5 sequence: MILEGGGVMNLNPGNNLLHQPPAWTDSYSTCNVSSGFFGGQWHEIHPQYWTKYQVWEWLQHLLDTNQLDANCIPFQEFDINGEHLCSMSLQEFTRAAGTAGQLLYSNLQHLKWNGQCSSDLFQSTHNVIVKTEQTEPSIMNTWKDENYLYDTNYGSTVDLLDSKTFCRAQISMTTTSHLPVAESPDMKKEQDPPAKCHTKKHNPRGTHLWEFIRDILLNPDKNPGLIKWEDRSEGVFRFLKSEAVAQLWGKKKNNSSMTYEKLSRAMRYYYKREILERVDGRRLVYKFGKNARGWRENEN
Procedure, shortened: as §1

SPI1 = SPI1 (Homo sapiens, UniProt P17947 1-270); details: protein: recombinant; tags: N-terminal GST; dsDNA, one strand shown
Procedure, shortened: as §1

SPIB = SPIB (Homo sapiens, UniProt Q01892 1-262); details: protein: recombinant; tags: N-terminal GST; dsDNA, one strand shown
Procedure, shortened: as §1

ELK3 = biological target: T6, ELK3 (Homo sapiens, UniProt P41970 1-407); details: protein: recombinant; tags: N-terminal GST; dsDNA, one strand shown
T6 sequence: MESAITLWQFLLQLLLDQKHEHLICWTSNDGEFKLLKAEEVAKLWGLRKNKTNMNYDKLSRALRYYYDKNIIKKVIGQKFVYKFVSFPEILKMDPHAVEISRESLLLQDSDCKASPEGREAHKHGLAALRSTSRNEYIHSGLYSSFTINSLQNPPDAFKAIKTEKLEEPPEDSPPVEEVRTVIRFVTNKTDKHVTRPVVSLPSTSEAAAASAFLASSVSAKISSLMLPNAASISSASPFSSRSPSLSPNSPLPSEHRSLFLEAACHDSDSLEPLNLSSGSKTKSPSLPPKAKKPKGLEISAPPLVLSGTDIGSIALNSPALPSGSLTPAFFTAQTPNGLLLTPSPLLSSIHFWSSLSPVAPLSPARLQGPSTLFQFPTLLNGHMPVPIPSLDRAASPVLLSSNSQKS
Procedure, shortened: as §1

FEV = biological target: T7, FEV (Homo sapiens, UniProt Q99581 1-238); details: protein: recombinant; tags: N-terminal GST; dsDNA, one strand shown
T7 sequence: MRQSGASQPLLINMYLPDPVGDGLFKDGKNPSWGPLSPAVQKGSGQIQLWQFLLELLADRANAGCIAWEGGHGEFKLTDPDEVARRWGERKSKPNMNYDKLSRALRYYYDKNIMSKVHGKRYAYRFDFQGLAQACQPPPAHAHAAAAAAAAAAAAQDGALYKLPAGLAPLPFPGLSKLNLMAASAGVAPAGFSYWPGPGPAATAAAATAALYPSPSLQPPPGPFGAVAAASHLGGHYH
Procedure, shortened: as §1

ETV5 = ETV5 (Homo sapiens, UniProt P41161 1-510); details: protein: recombinant; tags: N-terminal GST; dsDNA, one strand shown
Procedure, shortened: as §1

HSF1 = HSF1 (Homo sapiens, UniProt Q00613 1-529); details: protein: recombinant; tags: N-terminal GST; chain copies: 3; dsDNA, one strand shown
Procedure, shortened: as §1

SPIC = biological target: T8, SPIC (Homo sapiens, UniProt Q8N5J4 1-248); details: protein: recombinant; tags: N-terminal GST; dsDNA, one strand shown
T8 sequence: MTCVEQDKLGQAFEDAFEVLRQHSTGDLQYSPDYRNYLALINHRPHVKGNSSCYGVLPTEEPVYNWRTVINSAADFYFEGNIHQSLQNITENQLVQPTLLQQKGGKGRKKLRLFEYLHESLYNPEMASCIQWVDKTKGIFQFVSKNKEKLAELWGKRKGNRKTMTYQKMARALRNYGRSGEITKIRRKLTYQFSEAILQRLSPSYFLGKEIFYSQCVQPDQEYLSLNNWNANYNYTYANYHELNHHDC
Procedure, shortened: as §1

ELF4 = ELF4 (Homo sapiens, UniProt Q99607 1-663); details: protein: recombinant; tags: N-terminal GST; dsDNA, one strand shown
Procedure, shortened: as §1

ELK4 = biological target: T9, ELK4 (Homo sapiens, UniProt P28324-2 1-405); details: protein: recombinant; tags: N-terminal GST; dsDNA, one strand shown
T9 sequence: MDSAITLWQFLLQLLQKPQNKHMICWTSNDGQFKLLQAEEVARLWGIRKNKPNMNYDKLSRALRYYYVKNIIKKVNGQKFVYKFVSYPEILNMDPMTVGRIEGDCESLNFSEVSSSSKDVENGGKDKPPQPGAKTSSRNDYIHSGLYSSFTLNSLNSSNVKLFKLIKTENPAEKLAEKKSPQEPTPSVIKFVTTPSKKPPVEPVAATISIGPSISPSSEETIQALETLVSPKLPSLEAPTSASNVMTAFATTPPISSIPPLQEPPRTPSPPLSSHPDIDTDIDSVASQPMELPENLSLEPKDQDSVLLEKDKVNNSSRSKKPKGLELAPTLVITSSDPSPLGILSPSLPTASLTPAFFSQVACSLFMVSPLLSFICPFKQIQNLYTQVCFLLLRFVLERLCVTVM
Procedure, shortened: as §1

ETV2 = biological target: T10, ETV2 (Homo sapiens, UniProt O00321 1-342); details: protein: recombinant; tags: N-terminal GST; dsDNA, one strand shown
T10 sequence: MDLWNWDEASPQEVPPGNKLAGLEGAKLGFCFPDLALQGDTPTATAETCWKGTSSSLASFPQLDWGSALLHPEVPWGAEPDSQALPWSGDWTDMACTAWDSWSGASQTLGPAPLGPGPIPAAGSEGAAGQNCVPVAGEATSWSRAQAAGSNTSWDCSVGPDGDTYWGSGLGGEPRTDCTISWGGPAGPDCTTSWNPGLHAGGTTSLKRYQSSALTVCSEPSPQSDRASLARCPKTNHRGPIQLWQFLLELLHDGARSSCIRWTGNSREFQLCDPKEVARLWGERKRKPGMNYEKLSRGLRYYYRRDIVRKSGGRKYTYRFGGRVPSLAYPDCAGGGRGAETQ
Procedure, shortened: as §1

ELF3 = biological target: T11, ELF3 (Homo sapiens, UniProt P78545 1-371); details: protein: recombinant; tags: N-terminal GST; dsDNA, one strand shown
T11 sequence: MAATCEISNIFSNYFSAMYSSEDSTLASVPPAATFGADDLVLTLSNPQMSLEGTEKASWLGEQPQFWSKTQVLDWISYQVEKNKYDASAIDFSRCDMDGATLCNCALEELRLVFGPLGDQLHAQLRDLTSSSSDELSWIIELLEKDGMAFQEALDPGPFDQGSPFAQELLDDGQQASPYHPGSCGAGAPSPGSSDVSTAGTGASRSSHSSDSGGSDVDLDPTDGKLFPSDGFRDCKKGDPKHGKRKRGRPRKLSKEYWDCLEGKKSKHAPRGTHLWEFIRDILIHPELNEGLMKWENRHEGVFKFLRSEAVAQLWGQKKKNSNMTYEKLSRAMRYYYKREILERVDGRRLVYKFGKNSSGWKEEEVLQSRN
Procedure, shortened: as §1

CRX = CRX (Homo sapiens, UniProt O43186 1-299); details: protein: recombinant; tags: N-terminal GST; dsDNA, one strand shown
Procedure, shortened: as §1

ETV1 = ETV1 (Homo sapiens, UniProt P50549 1-477); details: protein: recombinant; tags: N-terminal GST; dsDNA, one strand shown
Procedure, shortened: as §1

Chain of ETV5 (P41161 whole entry): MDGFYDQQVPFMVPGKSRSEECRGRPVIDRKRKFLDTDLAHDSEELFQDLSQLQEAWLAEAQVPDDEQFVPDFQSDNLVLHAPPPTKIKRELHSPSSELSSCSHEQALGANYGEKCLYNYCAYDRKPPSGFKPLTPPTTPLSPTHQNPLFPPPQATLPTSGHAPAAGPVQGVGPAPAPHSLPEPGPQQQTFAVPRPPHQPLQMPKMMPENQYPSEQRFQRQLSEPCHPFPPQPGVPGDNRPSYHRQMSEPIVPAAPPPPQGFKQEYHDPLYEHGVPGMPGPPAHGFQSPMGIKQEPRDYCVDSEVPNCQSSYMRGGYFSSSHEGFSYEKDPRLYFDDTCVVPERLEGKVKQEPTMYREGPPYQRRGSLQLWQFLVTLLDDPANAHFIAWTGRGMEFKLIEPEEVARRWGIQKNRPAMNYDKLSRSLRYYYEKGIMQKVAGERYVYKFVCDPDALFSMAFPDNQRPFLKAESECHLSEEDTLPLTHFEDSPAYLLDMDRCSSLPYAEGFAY
Chain of ELF1 (P32519 whole entry): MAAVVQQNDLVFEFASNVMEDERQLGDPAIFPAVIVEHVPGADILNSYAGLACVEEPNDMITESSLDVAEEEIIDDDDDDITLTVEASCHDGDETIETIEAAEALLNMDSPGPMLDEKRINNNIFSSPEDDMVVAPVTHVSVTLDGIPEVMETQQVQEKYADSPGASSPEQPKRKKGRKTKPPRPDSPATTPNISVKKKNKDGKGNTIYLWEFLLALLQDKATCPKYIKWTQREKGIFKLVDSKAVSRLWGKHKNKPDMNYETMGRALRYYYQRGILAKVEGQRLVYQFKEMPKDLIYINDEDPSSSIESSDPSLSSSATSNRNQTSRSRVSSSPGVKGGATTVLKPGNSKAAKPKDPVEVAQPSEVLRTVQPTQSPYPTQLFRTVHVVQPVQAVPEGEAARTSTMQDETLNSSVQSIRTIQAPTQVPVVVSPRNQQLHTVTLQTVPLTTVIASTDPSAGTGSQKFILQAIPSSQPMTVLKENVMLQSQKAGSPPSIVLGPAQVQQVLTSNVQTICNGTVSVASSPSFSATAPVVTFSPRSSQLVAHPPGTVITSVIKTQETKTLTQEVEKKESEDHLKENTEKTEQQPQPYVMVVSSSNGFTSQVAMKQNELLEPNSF
Chain of ETV1 (P50549 whole entry): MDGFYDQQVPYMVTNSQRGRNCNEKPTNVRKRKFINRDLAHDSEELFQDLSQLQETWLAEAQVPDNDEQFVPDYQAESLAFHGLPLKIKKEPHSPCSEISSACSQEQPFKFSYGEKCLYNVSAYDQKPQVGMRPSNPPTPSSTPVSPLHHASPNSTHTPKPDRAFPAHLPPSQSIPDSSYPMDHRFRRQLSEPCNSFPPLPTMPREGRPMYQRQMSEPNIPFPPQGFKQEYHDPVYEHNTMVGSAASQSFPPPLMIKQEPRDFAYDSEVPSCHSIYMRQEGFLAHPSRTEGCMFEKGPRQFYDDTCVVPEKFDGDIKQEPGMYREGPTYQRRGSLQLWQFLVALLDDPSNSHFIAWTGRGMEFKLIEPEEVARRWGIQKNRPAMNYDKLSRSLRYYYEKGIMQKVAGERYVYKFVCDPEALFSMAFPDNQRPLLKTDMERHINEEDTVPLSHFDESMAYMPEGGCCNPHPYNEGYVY
Chain of CRX (O43186 whole entry): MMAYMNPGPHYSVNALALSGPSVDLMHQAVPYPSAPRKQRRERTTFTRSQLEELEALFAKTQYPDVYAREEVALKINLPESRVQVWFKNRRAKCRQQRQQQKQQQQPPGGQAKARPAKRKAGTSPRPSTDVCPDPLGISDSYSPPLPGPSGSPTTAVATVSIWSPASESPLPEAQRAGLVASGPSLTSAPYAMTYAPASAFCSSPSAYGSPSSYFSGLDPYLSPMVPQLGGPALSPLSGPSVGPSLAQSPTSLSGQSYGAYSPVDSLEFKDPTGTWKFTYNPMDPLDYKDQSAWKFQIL
Chain of ELF4 (Q99607 whole entry): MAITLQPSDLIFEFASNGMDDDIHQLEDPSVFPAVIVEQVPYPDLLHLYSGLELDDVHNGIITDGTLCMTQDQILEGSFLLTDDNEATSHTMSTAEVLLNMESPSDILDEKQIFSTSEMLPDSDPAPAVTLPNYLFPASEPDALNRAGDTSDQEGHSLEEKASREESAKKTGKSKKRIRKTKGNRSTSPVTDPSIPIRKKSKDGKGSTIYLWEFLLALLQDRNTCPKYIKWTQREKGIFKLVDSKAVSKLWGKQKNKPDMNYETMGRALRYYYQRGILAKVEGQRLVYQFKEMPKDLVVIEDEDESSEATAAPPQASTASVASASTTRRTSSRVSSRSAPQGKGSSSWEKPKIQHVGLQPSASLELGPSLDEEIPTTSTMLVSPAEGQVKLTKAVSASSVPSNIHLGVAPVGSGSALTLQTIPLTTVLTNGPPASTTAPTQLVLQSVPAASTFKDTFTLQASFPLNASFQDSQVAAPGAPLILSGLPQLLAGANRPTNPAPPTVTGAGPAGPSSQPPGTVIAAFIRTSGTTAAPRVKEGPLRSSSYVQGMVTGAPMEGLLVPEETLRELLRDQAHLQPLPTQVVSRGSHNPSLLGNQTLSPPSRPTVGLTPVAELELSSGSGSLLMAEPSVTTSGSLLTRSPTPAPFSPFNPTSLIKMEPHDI
Chain of SPIB (Q01892 whole entry): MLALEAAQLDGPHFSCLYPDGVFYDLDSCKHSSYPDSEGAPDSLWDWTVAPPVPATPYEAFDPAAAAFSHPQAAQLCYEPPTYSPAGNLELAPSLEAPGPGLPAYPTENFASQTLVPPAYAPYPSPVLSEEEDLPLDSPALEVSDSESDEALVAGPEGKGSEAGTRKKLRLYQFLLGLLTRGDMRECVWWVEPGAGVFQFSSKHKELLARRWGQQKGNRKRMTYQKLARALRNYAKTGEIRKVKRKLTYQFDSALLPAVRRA
Chain of HSF1 (Q00613 whole entry): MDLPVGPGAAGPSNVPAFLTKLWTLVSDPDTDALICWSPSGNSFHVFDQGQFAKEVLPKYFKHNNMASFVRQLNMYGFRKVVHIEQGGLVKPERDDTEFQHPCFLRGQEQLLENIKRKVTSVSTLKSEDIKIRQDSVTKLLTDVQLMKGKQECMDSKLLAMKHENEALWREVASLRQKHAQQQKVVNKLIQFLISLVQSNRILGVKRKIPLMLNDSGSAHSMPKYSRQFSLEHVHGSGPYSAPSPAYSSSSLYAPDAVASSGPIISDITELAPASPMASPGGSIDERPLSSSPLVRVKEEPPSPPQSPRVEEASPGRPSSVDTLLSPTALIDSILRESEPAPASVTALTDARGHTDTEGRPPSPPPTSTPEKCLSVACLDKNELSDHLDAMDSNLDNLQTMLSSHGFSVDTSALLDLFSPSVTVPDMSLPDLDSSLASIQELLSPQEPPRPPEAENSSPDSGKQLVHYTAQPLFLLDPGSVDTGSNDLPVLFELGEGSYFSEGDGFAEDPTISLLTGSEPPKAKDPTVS

For TCGCCT, the binding signal (FLI1) was 1.32 fold enrichment (6-mer frequency, TF over GST control), the binding signal (ELK1) was 1.36 fold enrichment (6-mer frequency, TF over GST control) and the binding signal (GABPA) was 1.2 fold enrichment (6-mer frequency, TF over GST control). For the same sequence, the binding signal (ERG) was 1.31 fold enrichment (6-mer frequency, TF over GST control), the binding signal (ELF1) was 1.21 fold enrichment (6-mer frequency, TF over GST control) and the binding signal (EHF) was 1.34 fold enrichment (6-mer frequency, TF over GST control). For the same sequence, the binding signal (SPI1) was 1.16 fold enrichment (6-mer frequency, TF over GST control), the binding signal (SPIB) was 1.23 fold enrichment (6-mer frequency, TF over GST control) and the binding signal (ELK3) was 1.15 fold enrichment (6-mer frequency, TF over GST control). For the same sequence, the binding signal (FEV) was 1.28 fold enrichment (6-mer frequency, TF over GST control), the binding signal (ETV5) was 1.3 fold enrichment (6-mer frequency, TF over GST control) and the binding signal (HSF1) was 1.3 fold enrichment (6-mer frequency, TF over GST control). For the same sequence, the binding signal (SPIC) was 1.22 fold enrichment (6-mer frequency, TF over GST control), the binding signal (ELF4) was 1.27 fold enrichment (6-mer frequency, TF over GST control) and the binding signal (ELK4) was 1.5 fold enrichment (6-mer frequency, TF over GST control). For the same sequence, the binding signal (ETV2) was 1.3 fold enrichment (6-mer frequency, TF over GST control), the binding signal (ELF3) was 1.31 fold enrichment (6-mer frequency, TF over GST control) and the binding signal (CRX) was 1.32 fold enrichment (6-mer frequency, TF over GST control). The binding signal (ETV1) was 1.41 fold enrichment (6-mer frequency, TF over GST control).
